# Results: PubChem BioAssay (NCATS)
# Records with an inconclusive call do not appear. A call without a number means that no potency is given here. Calls of active or inactive are those of the source. Calls follow the shape of the dose curve; as a rule, active = well fitted inhibition curve with a large enough effect; inconclusive = small, poorly fitted or top-dose-only effect; inactive = no such curve, though single readings can be large or run the other way.
# Assay: P-glycoprotein substrates identified in KB-3-1 adenocarcinoma cell line, qHTS therapeutic library screen (AID 1346986); also: nearly all actives have a fitted effect of over 60% in size;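 also: potency is for cytotoxicity meaning loss of cell viability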
# Details: KB-3-1 parental cells viability, CellTiter-Glo, 72 h; series mostly up to 44.5 µM
# In short: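 KB-3-1 parental and colchicine-selected P-gp-overexpressing KB-8-5-11 cells (colchicine omitted during assay), 500 cells/well, dosed in dose-response for 72 h at 37 °C; CellTiter-Glo luminescence. Cytotoxic: curve class -1.1 to -2.4, max response >50%, AC50 < 10 uM.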
# Potency is read from the fitted curve at half-maximal effect.
SMILES,Potency,outcome
C=C1C(O)CC2C(C(=O)O)=COC(O[C@@H]3O[C@H](COC(=O)/C=C/c4ccc(O)cc4)[C@@H](O)[C@H](O)[C@H]3O)C12 (some centres not stated),inactive,–
Cn1c(=O)n(-c2ccc(C(C)(C)C#N)cc2)c2c3cc(C#Cc4cccnc4)ccc3ncc21,126 nM (active),–
CC(C)(C)NC(=O)[C@@H](c1cccnc1)N(C(=O)c1ccco1)c1ccc(C(C)(C)C)cc1,inactive,–
O=C1CCC(=O)N(O)CCCCCNC(=O)CCC(=O)N(O)CCOCCNC(=O)CCC(=O)N(O)CCCCCN1,inactive,–
C[C@H](CCC(=O)O)[C@H]1CC[C@H]2[C@@H]3C[C@H](O)[C@@H]4C[C@H](O)CC[C@]4(C)[C@H]3CC[C@]12C,inactive,–
N#C[C@@H]1CCCN1C(=O)CNC12CC3CC(CC(O)(C3)C1)C2,inactive,–
COc1ccc(/C=C\C(=O)O)c(O[C@@H]2O[C@H](CO)[C@@H](O)[C@H](O)[C@H]2O)c1,inactive,–
CC(=O)O[C@H]1CC[C@@]2(C)C(CC[C@@H](C)[C@]23Cc2c(O)cc4c(c2O3)CN([C@@H](CCC(=O)O)C(=O)O)C4=O)C1(C)C (some centres not stated),inactive,–
CC1=C(C(=O)OCc2ccccc2)C(c2ccc(-c3ccccc3)cc2)NC(=O)N1CCCCCC(=O)O (configuration not stated),inactive,–
OC[C@H]1O[C@@H](Oc2cc(O)c3c(c2)O[C@@H](c2ccc(O)cc2)[C@H](O)C3)[C@H](O)[C@@H](O)[C@@H]1O,inactive,–
C=C[C@@H]1[C@H](O[C@@H]2O[C@H](CO)[C@@H](O)[C@H](O)[C@H]2O)OC=C(C(=O)O)[C@H]1CCOC(=O)/C=C/c1ccc(O)c(O)c1,inactive,–
C=C(C(=O)O)C1CCC2(C)CCC(O)C(=C)C2C1 (configuration not stated),inactive,–
CC#CC(=O)N1CCC[C@H]1c1nc(-c2ccc(C(=O)Nc3ccccn3)cc2)c2c(N)nccn12,inactive,–
C[C@@H](O)[C@H](NC(=O)c1ccc(C#Cc2ccc(CN3CCOCC3)cc2)cc1)C(=O)NO,inactive,–
Nc1nccn2c(C3CCC(C(=O)O)CC3)nc(-c3cc4cccc(Cl)c4[nH]3)c12 (configuration not stated),1640 nM (active),–
O=C1NC(Cc2c[nH]c3ccccc23)C(=O)NC1Cc1c[nH]c2ccccc12 (configuration not stated),inactive,–

SMILES,Potency,outcome
COc1ccc(C(O)C(C)OC2OC(CO)C(O)C(O)C2O)cc1 (configuration not stated),inactive,–
C=CC(C)(CC/C=C(\C)C(=O)OC)OC1OC(COC(=O)CC(C)(O)CC(=O)O)C(OC2OC(CO)C(O)C(O)C2O)C(O)C1O (configuration not stated),inactive,–
CCCn1c(=O)c2[nH]c(-c3ccc(OCC(=O)O)cc3)nc2n(CCC)c1=O,inactive,–
C/C(=C\CCC(C)CCO)C(=O)O[C@@H]1[C@@H](O)[C@H](OC2OC=C(C(=O)O)C3CCC(C)(O)C23)O[C@H](CO)[C@H]1O (some centres not stated),inactive,–
CC(C)=CCC/C(C)=C/CCC1(C)Oc2c(c(O)cc3c2CN(C(CCC(=O)O)C(=O)O)C3=O)CC1O (configuration not stated),inactive,–
C=C[C@H]1C(O[C@@H]2O[C@H](CO)[C@@H](O)[C@H](O)[C@H]2O)OC=C2C(=O)N3CCc4c([nH]c5ccccc45)C3CC21 (some centres not stated),inactive,–
COc1cc(/C=C/C=O)cc(OC)c1O[C@@H]1O[C@H](CO)[C@@H](O)[C@H](O)[C@H]1O,inactive,–
C/C1=C\CCC(C)CCO[C@@H]2O[C@H](CO[C@@H]3OC[C@H](O)[C@H](O)[C@H]3OC1=O)[C@@H](O)[C@H](O)[C@H]2O (some centres not stated),inactive,–
C=C[C@H]1[C@H](O[C@@H]2O[C@H](CO)[C@@H](O)[C@H](O)[C@H]2O)OC=C(C(=O)OC)[C@H]1CCOC(=O)c1cc(O)c(O)c(O)c1,inactive,–
CC1C(=O)OCC2=CCN3CCC(OC(=O)C(C)(O)C1(C)O)C23 (configuration not stated),inactive,–
CC(=O)N[C@@H](CCCCN)C(=O)N(C)[C@@H](CC(C)C)C(=O)N[C@H](C(=O)N(C)[C@@H](Cc1ccccc1)C(=O)N[C@H](Cc1ccccc1)C(N)=O)C(C)C,–,inactive [at 5.11 µM]
CC(=O)CC1CCC(C(C)C(=O)OCC(O)CO)O1 (configuration not stated),inactive,–
COc1c2c(c(C)c3c1C(=O)OC3)O[C@@]1(C)CCC3(C(C)(C)O)OC(=O)CC[C@]3(C)[C@H]1C2 (some centres not stated),inactive,–
OC[C@H]1O[C@@H](OCCc2ccccc2)[C@H](O[C@@H]2OC[C@](O)(CO)[C@H]2O)[C@@H](O)[C@@H]1O,inactive,–
O=C(O)c1cc(-c2c(-c3ccccc3)nn3ccccc23)n[nH]c1=O,inactive,–
CC(=O)OC/C=C(\C)C(CC1C(C)=C(OC(C)=O)C(=O)C2C(C)(C)C(O)CCC12C)OC(C)=O (configuration not stated),inactive,–
